Reference: PubChem BioAssay (NCATS)
Records with an inconclusive call do not appear. Entries that show only a call come without a potency. Active and inactive are the calls of the source. Calls follow the shape of the dose curve; as a rule, active = well fitted cell-killing curve with a large enough effect; inconclusive = small, poorly fitted or top-dose-only effect; inactive = flat fitted curve, though single readings scatter.

Assay: Cell Viability - LYMP1-003 - Assay at 40 hr (AID 964); also: nearly all actives have a fitted effect of over 60% in size
Settings: LYMP1-003 lymphoblastoid viability; series mostly up to 92.2 µM
From the text: NIH Chemical Genomics Center [NCGC]
NIH Molecular Libraries Screening Centers Network [MLSCN]
National Institutes of Environmental Health Sciences [NIEHS]
National Toxicology Program [NTP]
We have developed a 1536-well cell-based assay for quantitative high throughput screening (qHTS) against a number of cell lines to determine in vitro cytotoxicity of small molecules. This particular assay uses a human lymphoblastoid cell line (LYMP1-003) purchased from Coriell Institute for Medical Research.
NCGC Assay Protocol Summary:
The CellTiter-Glo luminescent cell viability assay (Promega) is a homogeneous method to measure the number of viable cells in culture. The end point readout of this assay is based on quantitation of intracellular ATP, an indicator of metabolic activity, using the luciferase reaction. Luciferase catalyzes the oxidation of beetle Luciferin to oxyluciferin and light in the presence of ATP. The luminescent signal is proportional to amount of ATP present.
Using the CellTiter-Glo luminescent cell viability assay, the amount of cellular ATP was measured in the lymphoblastoid cell line with complete culture medium following compound treatment for 40 hours. The assay was performed in opaque white Kalypsys 1536-well plates. In the screen, tetraoctylammonium bromide was used as positive control. Library compounds were measured for their ability to cause acute toxicity in the cell line, as reflected by a decrease in intracellular ATP levels, in a concentration-dependent manner. […] AC50 values were determined from concentration-response data modeled with the standard Hill equation.
qHTS protocol for CellTiter Glo lymphoblastoid cellular assay
[Step] [Parameter] [Value] [Description]
1. Reagent; 5 uL; 2500 lymphoblastoid cells/well
2. Time; 5 hr; 37 C incubation
4. Controls; 23 nL; Tetraoctylammonium bromide 6.4pM to 92 uM
5. Time; 40 hr; 37 C incubation
6. Reagent; 5 uL; CellTiter Glo reagent
7. Time; 30 min; Room Temperature
8. Detection; Luminescence; Viewlux plate reader
Keywords: cell viability, cytotoxicity, lymphoblastoid cell line, luminescence, NTPHTS, NTPHTS_NCGC, NIEHS, DSSTox, MLSMR, MLSCN, NIH Roadmap, qHTS, NCGC
Potency is read from the fitted curve at half-maximal effect.

SMILES	Potency
ClCCCCl	inactive
c1ccc(N=NNc2ccccc2)cc1	inactive
O=C(O)CCl	inactive
Clc1cccc(Cl)c1	inactive
CCOC(=O)CC(SP(=O)(OC)OC)C(=O)OCC (stereo not given)	inactive
BrC(Br)Br	inactive
O=C(O)c1cc(Cl)ccc1Cl	inactive
Cc1ccc(N)cc1C	inactive
Clc1cccc(Cl)c1Cl	inactive
CN(C)N=O	inactive
CCCCC(=O)Cl	inactive
CCNCC	inactive
O=[N+]([O-])c1c(Cl)c(Cl)c(Cl)c(Cl)c1Cl	inactive
CCCCOCC1CO1 (stereo not given)	inactive
C=CC(=O)OCC(CC)CCCC (stereo not given)	inactive
CCN(CC)N=O	inactive
Nc1c(Cl)cc([N+](=O)[O-])cc1Cl	inactive
ClCC(Cl)Cl	inactive
S=c1[nH]c2ccccc2[nH]1	inactive
COc1ccccc1N	inactive

SMILES	Potency
Cc1cc(Cl)ccc1O	inactive
C=CCc1cc(OC)c2c(c1)OCO2	inactive
c1ccc(NNc2ccccc2)cc1	inactive
[O-][Cl+]O	inactive
C=C(Cl)CSC(=S)N(CC)CC	inactive
C[N+](=O)[O-]	inactive
ClCC(Cl)CCl	inactive
CN(C)c1ccc(N)cc1	39.8 µM (active)
Cc1ccc([N+](=O)[O-])cc1	inactive
O=Cc1ccc(Cl)cc1Cl	inactive
Cc1ccc(N)cc1N	inactive
O=Cc1ccc2c(c1)OCO2	inactive
O=C(O)C(Br)Br	inactive
BrCC(Br)(Br)Br	inactive
OCCOCCO	inactive
CC(C)OS(C)(=O)=O	inactive
CCOP(=S)(OCC)Oc1nc(Cl)c(Cl)cc1Cl	inactive
O=[N+]([O-])c1ccc(Cl)c(Cl)c1Cl	inactive
C=C(C)CCl	inactive
C=CCOCC1CO1 (stereo not given)	inactive
